Measured values: PubChem BioAssay AID1159580 (chemical genetic matrix, 2015)
Values joined by “and” are separate entries in the source; they are usually repeats but may differ in a detail not shown here. Equal values may be shown once. The whole screen tested about 5,500 compounds, of which about 2,000 (36%) were called active. Another 18% or so got no clear call; they are omitted. No stated cut-off is given here; in the data, active means normalized growth mostly below about 0.91 (no sharp cut-off); inconclusive means no clear call, values can overlap the other calls; inactive means mostly above about 0.92. This is one part of the list.

Test: chemical genetic growth profiling, strain panel (AID 1159580);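 further: tested at 20 µM; growth read once vehicle control cultures reached saturation at 30 °C; 1 = growth at the plate median or of vehicle wells; lower values mean less growth of the strain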
Settings: S. cerevisiae deletion strains, growth OD

Measured: normalized growth

C[C@@H]1CC[C@]2(C(=O)O)CC[C@]3(C)C(=CCC4[C@@]5(C)CC[C@H](O)C(C)(C)C5CC[C@]43C)C2[C@H]1C (stereo partly specified)
active: locus YGL086W, strain mad1, hits give low values 1.28 [resistant] | locus YKL085W, strain MDH1 (second series), hits give low values 1.33 [resistant] | locus YKL085W, strain MDH1, hits give low values 1.33 [resistant]
inactive: locus YAL021C, strain ccr4, hits give low values 0.995 | locus YAL026C, strain drs2, hits give low values 1.01 | locus YAL030W, strain snc1, hits give low values 0.995 | locus YBL061C, strain skt5, hits give low values 1.01 | locus YBR009C, strain hhf1, hits give low values 1.01 | locus YBR021W, strain FUR4, hits give low values 1.03 | locus YBR023C, strain chs3, hits give low values 1.01 | locus YBR171W, strain sec66, hits give low values 1 | locus YBR229C, strain ROT2, hits give low values 1.03 | locus YBR231C, strain swc5, hits give low values 1.01 | locus YBR279W, strain paf1, hits give low values 1 | locus YCL011C, strain gbp2, hits give low values 1 | locus YCL016C, strain dcc1, hits give low values 1.01 | locus YCL029C, strain bik1, hits give low values 1 | locus YCL061C, strain MRC1, hits give low values 0.997 | locus YCL069W, strain vba3, hits give low values 1.01 | locus YCR088W, strain abp1, hits give low values 0.993 | locus YDL005C, strain med2, hits give low values 0.998 | locus YDL035C, strain GPR1, hits give low values 1.04 | locus YDL040C, strain nat1, hits give low values 0.992 | locus YDL074C, strain BRE1, hits give low values 1.07 | locus YDL101C, strain DUN1, hits give low values 1.03 | locus YDL134C, strain PPH21, hits give low values 1.08 | locus YDL185W, strain tfp1, hits give low values 0.999 | locus YDL192W, strain arf1, hits give low values 1.01 | locus YDR001C, strain nth1, hits give low values 1 | locus YDR069C, strain doa4, hits give low values 1 | locus YDR101C, strain arx1, hits give low values 1.01 | locus YDR137W, strain rgp1, hits give low values 1.04 | locus YDR150W, strain NUM1, hits give low values 1.03 | locus YDR159W, strain sac3, hits give low values 1 | locus YDR162C, strain NBP2, hits give low values 1.07 | locus YDR195W, strain ref2 0.974 | locus YDR297W, strain sur2, hits give low values 1 | locus YDR318W, strain mcm21, hits give low values 0.993 | locus YDR334W, strain swr1, hits give low values 1 | locus YDR335W, strain msn5, hits give low values 0.997 | locus YDR388W, hits give low values 1 | locus YDR392W, strain spt3, hits give low values 0.911 | locus YDR502C, strain sam2, hits give low values 0.997 | locus YEL003W, strain gim4, hits give low values 0.998 | locus YEL037C, strain rad23, hits give low values 1 | locus YEL061C, strain CIN8 (second series), hits give low values 0.995 | locus YEL061C, strain CIN8, hits give low values 1.02 | locus YER015W, strain faa2, hits give low values 1.01 | locus YER016W, strain bim1, hits give low values 0.999 | locus YER110C, hits give low values 1.01 | locus YER111C, strain swi4, hits give low values 0.984 | locus YER155C, strain BEM2 (second series), hits give low values 0.992 | locus YER155C, strain BEM2, hits give low values 1.02 | locus YER167W, strain BCK2, hits give low values 1.03 | locus YFR010W, strain ubp6, hits give low values 0.983 | locus YGL078C, strain dbp3, hits give low values 0.985 | locus YGL167C, strain pmr1, hits give low values 1 | locus YGL173C, strain kem1, hits give low values 1.01 | locus YGL227W, strain vid30, hits give low values 0.994 | locus YGL240W, strain doc1, hits give low values 0.998 | locus YGL248W, strain PDE1, hits give low values 1.03 | locus YGL253W, strain hxk2, hits give low values 1.01 | locus YGR135W, strain pre9, hits give low values 0.996 | locus YGR229C, strain SMI1, hits give low values 1.06 | locus YGR252W, strain gcn5, hits give low values 1.01 | locus YHR013C, strain ard1, hits give low values 0.996 | locus YHR027C, strain rpn1, hits give low values 0.995 | locus YHR030C, strain SLT2, hits give low values 1.02 | locus YHR079C, strain IRE1 (second series), hits give low values 0.996 | locus YHR079C, strain IRE1, hits give low values 1.02 | locus YHR094C, strain hxt1, hits give low values 1.01 | locus YHR129C, strain ARP1, hits give low values 1.03 | locus YHR142W, strain chs7, hits give low values 1.03 | locus YHR200W, strain rpn10, hits give low values 0.986 | locus YIL066C, strain RNR3, hits give low values 1.07 | locus YIL073C, strain SPO22, hits give low values 0.999 | locus YIL125W, strain kgd1, hits give low values 1 | locus YIR030C, strain dcg1, hits give low values 0.997 | locus YJL092W, strain hpr5, hits give low values 0.999 | locus YJL095W, strain BCK1 (second series), hits give low values 0.988 | locus YJL095W, strain BCK1, hits give low values 1.08 and 1.01 | locus YJL115W, strain asf1, hits give low values 0.992 | locus YJL129C, strain trk1, hits give low values 1.01 | locus YJL134W, strain LCB3, hits give low values 1.02 | locus YJL154C, strain vps35, hits give low values 0.997 | locus YJL164C, strain tpk1, hits give low values 1.01 | locus YJL166W, strain qcr8, hits give low values 1 | locus YJL168C, strain set2, hits give low values 0.986 | locus YJL187C, strain SWE1 (second series), hits give low values 1.05 | locus YJL187C, strain SWE1, hits give low values 0.997 | locus YJR043C, strain POL32, hits give low values 1.06 | locus YJR066W, strain TOR1, hits give low values 1.02 | locus YKL068W, hits give low values 1.01 | locus YKL160W, strain elf1, hits give low values 1 | locus YKL190W, strain CNB1, hits give low values 1.02 | locus YKR001C, strain vps1, hits give low values 1.02 | locus YKR026C, strain gcn3, hits give low values 0.996 | locus YKR091W, strain srl3, hits give low values 0.991 | locus YLL001W, strain dnm1, hits give low values 0.989 | locus YLL026W, hits give low values 0.989 | locus YLL041C, strain sdh2, hits give low values 0.995 | locus YLR027C, strain aat2, hits give low values 1.01 | locus YLR039C, strain RIC1, hits give low values 1.14 | locus YLR058C, strain SHM2, hits give low values 1.04 | locus YLR102C, strain apc9, hits give low values 0.987 | locus YLR113W, strain HOG1, hits give low values 0.995 | locus YLR221C, strain rsa3, hits give low values 1 | locus YLR258W, strain gsy2, hits give low values 1.01 | locus YLR262C, strain YPT6 (second series), hits give low values 1.02 | locus YLR262C, strain YPT6, hits give low values 1.11 | locus YLR268W, strain sec22, hits give low values 1.01 | locus YLR320W, strain mms22, hits give low values 1.01 | locus YLR330W, strain CHS5, hits give low values 1.03 | locus YLR342W, strain FKS1 (second series), hits give low values 1.02 | locus YLR342W, strain FKS1, hits give low values 1 | locus YLR357W, strain rsc2, hits give low values 0.975 | locus YLR370C, strain arc18, hits give low values 0.998 | locus YLR371W, strain rom2, hits give low values 0.995 | locus YLR384C, strain iki3, hits give low values 0.995 | locus YLR418C, strain cdc73, hits give low values 1.02 | locus YML016C, strain PPZ1, hits give low values 1.03 | locus YML032C, strain rad52, hits give low values 0.988 | locus YML120C, strain ndi1, hits give low values 0.999 | locus YML124C, strain tub3, hits give low values 0.999 | locus YMR058W, strain fet3, hits give low values 1.01 | locus YMR078C, strain ctf18, hits give low values 0.976 | locus YMR125W, strain sto1, hits give low values 0.986 | locus YMR129W, hits give low values 0.997 | locus YMR205C, strain PFK2, hits give low values 0.991 | locus YMR223W, strain ubp8, hits give low values 0.992 | locus YMR231W, strain pep5, hits give low values 0.998 | locus YMR263W, strain SAP30, hits give low values 1.04 | locus YMR307W, strain GAS1, hits give low values 1.15 | locus YNL067W, strain RPL9B, hits give low values 1.06 | locus YNL071W, strain lat1, hits give low values 1.01 | locus YNL128W, strain TEP1, hits give low values 1.04 | locus YNL183C, strain NPR1, hits give low values 0.993 | locus YNL209W, strain ssb2, hits give low values 0.993 | locus YNL233W, strain BNI4, hits give low values 1.05 | locus YNL248C, strain rpa49, hits give low values 1.01 | locus YNL250W, strain rad50, hits give low values 0.997 | locus YNL271C, strain bni1, hits give low values 0.991 | locus YNL298W, strain CLA4, hits give low values 1.01 | locus YNL307C, strain MCK1, hits give low values 1.01 | locus YNL322C, strain KRE1 (second series), hits give low values 0.979 | locus YNL322C, strain KRE1, hits give low values 1.03 | locus YNR049C, strain mso1, hits give low values 0.993 | locus YNR052C, strain pop2, hits give low values 0.982 | locus YOL012C, strain htz1 1.17 | locus YOL147C, strain pex11, hits give low values 0.992 | locus YOR001W, strain rrp6, hits give low values 1.01 | locus YOR061W, strain CKA2, hits give low values 1.03 | locus YOR069W, strain VPS5, hits give low values 1.02 | locus YOR070C, strain gyp1, hits give low values 1.01 | locus YOR080W, strain dia2, hits give low values 0.998 | locus YOR083W, strain WHI5, hits give low values 0.99 | locus YOR106W, strain vam3, hits give low values 1.01 | locus YOR136W, strain idh2, hits give low values 0.993 | locus YOR144C, strain elg1, hits give low values 0.99 | locus YOR184W, strain ser1, hits give low values 1.03 | locus YOR231W, strain MKK1, hits give low values 1.02 | locus YOR265W, strain rbl2, hits give low values 0.999 | locus YOR270C, strain vph1, hits give low values 1 | locus YOR290C, strain snf2, hits give low values 0.995 | locus YOR316C, strain cot1, hits give low values 1.01 | locus YPL051W, strain arl3, hits give low values 1.01 | locus YPL055C, strain LGE1, hits give low values 1.1 | locus YPL078C, strain atp4, hits give low values 1 | locus YPL106C, strain sse1, hits give low values 0.984 | locus YPL240C, strain hsp82, hits give low values 1.01 | locus YPL256C, strain CLN2, hits give low values 0.993 | locus YPR119W, strain clb2, hits give low values 1 | locus YPR141C, strain kar3, hits give low values 0.998 | locus YPR163C, strain tif3, hits give low values 0.997 | locus YPR167C, strain met16, hits give low values 1.01 | strain wtn01, hits give low values 1.02
